GSH bead fluor: compound fluoresces at 488/530 nm on GSH beads; 190,000 compounds, 0.25% hits; fluorescence (KMESF) at 10 µM; GSH beads flow cytometry, compound fluorescence 488/530 nm; hits give high values; in the data active = fluorescence above about 89;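 also: glutathione beads carrying GST-tagged Bcl family fusion proteins plus one bare bead set; values are compound well signal with DMSO vehicle wells as background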
EP2 modulator: modulators of human EP2 prostaglandin E2 receptor; P43116; EP2-expressing cells, cAMP HTRF FRET, PGE2 co-stimulation; induction, % at 25 µM; 260,000 compounds, 0.83% hits; AID 940;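 active = compounds whose cAMP rise, as percent of the full-agonist control response, exceeds 60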;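 also: rat C6 glioma line stably carrying human EP2 under a CMV promoter; the protocol text gives 20 µM as final concentration; 100% = response of wells given 1 µM PGE2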
Target sequence (P43116 whole entry, looked up): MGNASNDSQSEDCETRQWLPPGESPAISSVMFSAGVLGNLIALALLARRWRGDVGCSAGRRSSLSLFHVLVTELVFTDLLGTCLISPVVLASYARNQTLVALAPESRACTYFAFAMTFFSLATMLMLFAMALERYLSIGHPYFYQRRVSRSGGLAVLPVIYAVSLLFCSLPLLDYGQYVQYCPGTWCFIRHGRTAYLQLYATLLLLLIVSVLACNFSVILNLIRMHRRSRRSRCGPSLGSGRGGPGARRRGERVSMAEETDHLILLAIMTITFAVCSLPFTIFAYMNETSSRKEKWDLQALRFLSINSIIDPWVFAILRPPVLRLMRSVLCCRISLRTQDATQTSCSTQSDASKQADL
PGE2 EP2 inh: EP2 receptor (human) inhibition; 260,000 compounds, 0.52% hits; inhibition, % at 25 µM; C6 glioma cells expressing human EP2, cAMP TR-FRET; cells stimulated with saturating PGE2; P43116;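 active = percent inhibition above 40 after rounding to a whole number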;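 also: rat C6 glioma host cells with rolipram phosphodiesterase inhibitor present; the protocol text gives 20 µM as final concentration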
HMGR II inh: inhibitors of class II HMG-CoA reductase from Enterococcus faecalis | 190,000 compounds, 0.41% hits | inhibition, % at 10 µM | purified E. faecalis HMGR, NADPH absorbance 340 nm kinetic;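 active = inhibition above a set limit, the median over all tested compounds plus 3 SD, cut at about 9.5% in these data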;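 also: enzyme runs in reverse so mevalonate oxidation gives rising NADPH absorbance; 0% = complete reaction with DMSO and 100% = background rate lacking mevalonate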
Avidin bead fluor: compound fluoresces at 488/530 nm on avidin beads. compound fluorescence 488/530 nm, flow cytometry; hits give high values. fluorescence (KMESF) at 10 µM. 220,000 compounds, 0.38% hits. AID 1775; in the data active = fluorescence above about 47
Numbers without * were called inactive. Sampled rows, rich in hits. Any-hit rate of the full collection: about 2.1%.

Results for c1ccc2c(CN3CCN(Cc4c[nH]c5ccccc45)CC3)c[nH]c2c1 ?
EP2 modulator: -21.2; PGE2 EP2 inh: 61.8*

Results for CC(=O)c1sc(NC(=O)c2cc3ccccc3o2)nc1C ?
EP2 modulator: -19.5; PGE2 EP2 inh: 15.5

Results for O=C(NCc1ccco1)C1CC2CCC1C2 (stereo unspecified) ?
GSH bead fluor: 246*; EP2 modulator: -7.3; PGE2 EP2 inh: 7.0; HMGR II inh: -2.6; Avidin bead fluor: 9

What do the screens show for `CCN(CC)c1nc(N)nc(N(c2ccccc2)c2ccccc2)n1`?
GSH bead fluor: 21; EP2 modulator: 36.7; PGE2 EP2 inh: 12.8; HMGR II inh: -8.8; Avidin bead fluor: 73*

How did CNC[C@@H](SC)c1ccc(O)c(O)c1 do in these assays?
EP2 modulator: 40.1; PGE2 EP2 inh: 7.9

How did COc1cccc(-n2nnnc2SCC(=O)Nc2nc(C)c(C)s2)c1 do in these assays?
EP2 modulator: -56.4; PGE2 EP2 inh: 12.1

What do the screens show for `CC(=O)NC(=S)Nc1ccc(NC(=O)COc2ccc(Cl)cc2Cl)cc1`?
GSH bead fluor: 3; EP2 modulator: -22.8; PGE2 EP2 inh: 0.6; HMGR II inh: -2.8; Avidin bead fluor: 78*

What do the screens show for `CCOc1ccc(NC(=O)Nc2ccc3c(c2)N(C)C(=O)CS3)cc1`?
GSH bead fluor: 26; EP2 modulator: -20.3; PGE2 EP2 inh: 34.8; HMGR II inh: -8.9; Avidin bead fluor: 7

Results for CC(=O)Nc1ccc(Nc2nc(-c3cccc(NC(C)=O)c3)cs2)cc1 ?
EP2 modulator: -29.9; PGE2 EP2 inh: 14.0

What do the screens show for `CCOc1ccccc1-c1nnc(NC(=O)c2cnc(SC)nc2)s1`?
EP2 modulator: -26.0; PGE2 EP2 inh: 9.8

Results for Cn1c(SCC(=O)Nc2cccc3ccccc23)nnc1-c1ccncc1 ?
EP2 modulator: -22.9; PGE2 EP2 inh: 10.9

Results for CC(=O)n1cc(C(C[N+](=O)[O-])SCCN)c2ccccc21 (stereo unspecified) ?
GSH bead fluor: 18; EP2 modulator: -50.0; PGE2 EP2 inh: 50.3*; HMGR II inh: -4.0; Avidin bead fluor: 14

What do the screens show for `Cc1ccc(S(=O)(=O)Nc2cccc(/C=C/C(=O)O)c2)cc1`?
GSH bead fluor: 10; EP2 modulator: -9.7; PGE2 EP2 inh: 5.0; HMGR II inh: 11.1*; Avidin bead fluor: 10

What do the screens show for `Cc1cc(C(C)(C)C)oc1C(=O)N(CC(=O)NC1CCCC1)c1c(C)cccc1C`?
GSH bead fluor: 16; EP2 modulator: 64.0*; PGE2 EP2 inh: 11.2; HMGR II inh: 4.8; Avidin bead fluor: 16

Results for O=C(Cn1ncc2ccccc21)N1CCN(c2cccc(C(F)(F)F)c2)CC1 ?
GSH bead fluor: 19; EP2 modulator: -35.4; PGE2 EP2 inh: 14.4; HMGR II inh: 18.2*; Avidin bead fluor: 8

How did O=C(COc1cccc(NC(=O)c2ccccc2)c1)c1ccccc1 do in these assays?
GSH bead fluor: 16; EP2 modulator: -84.8; PGE2 EP2 inh: 1.8; HMGR II inh: 2.4; Avidin bead fluor: 10

Results for O=c1oc2ccccc2cc1-c1nc2ccccc2o1 ?
GSH bead fluor: 17; EP2 modulator: -18.0; PGE2 EP2 inh: 4.1; HMGR II inh: -5.3; Avidin bead fluor: 16

Results for CCOC(=O)C(=O)Nc1sc(C(=O)Nc2ccccc2)c(C)c1C(=O)OC ?
EP2 modulator: 3.7; PGE2 EP2 inh: 8.7

Results for C=CCN1C(=O)CC(C(=O)OC)=C1C ?
EP2 modulator: -4.0; PGE2 EP2 inh: 10.7

Results for COc1ccc(NC(=O)c2ccccc2SC)cc1 ?
GSH bead fluor: 12; EP2 modulator: 14.8; PGE2 EP2 inh: 5.4; HMGR II inh: 9.6*; Avidin bead fluor: 21

Results for CCOc1ccc(OCCn2c(SCC(N)=O)nc3ccccc32)cc1 ?
EP2 modulator: -26.3; PGE2 EP2 inh: 9.5

How did Cc1ccc(S(=O)(=O)n2[nH]c(=O)cc2NC(=O)c2cccs2)cc1 do in these assays?
GSH bead fluor: 19; EP2 modulator: -14.7; PGE2 EP2 inh: 3.0; HMGR II inh: 10.7*; Avidin bead fluor: 5

What do the screens show for `Cc1cc(C)n(-c2nc3ccccc3nc2NCCc2ccccc2)n1`?
GSH bead fluor: 22; EP2 modulator: 55.0; PGE2 EP2 inh: 7.8; HMGR II inh: -0.3; Avidin bead fluor: 8

Results for CN1CCCCC1CCN1c2ccccc2Sc2ccc(S(C)=O)cc21 (stereo unspecified) ?
GSH bead fluor: 67; PGE2 EP2 inh: 17.8; HMGR II inh: 5.6; Avidin bead fluor: 7

How did Cc1ccc(CC(=O)NCCN2CCC(O)(c3ccc(F)cc3)CC2)cc1 do in these assays?
EP2 modulator: -96.1; PGE2 EP2 inh: 6.9

Results for Cc1c(Cl)sn(-c2ccc(Cl)cc2)c1=O ?
GSH bead fluor: 13; EP2 modulator: -59.2; PGE2 EP2 inh: 117.1*; HMGR II inh: 2.4; Avidin bead fluor: 3

How did CC1=CN2C(=N)/C(=C/c3ccc([N+](=O)[O-])o3)C(=O)N=C2S1 do in these assays?
GSH bead fluor: 10; EP2 modulator: -9.5; PGE2 EP2 inh: 104.3*; HMGR II inh: -0.9; Avidin bead fluor: 9

Results for COc1ccc2c(c1)CC/C2=N\NC(=O)c1ccccc1 ?
GSH bead fluor: 23; EP2 modulator: -5.0; PGE2 EP2 inh: 4.3; HMGR II inh: -7.1; Avidin bead fluor: 13

How did COc1cc(N=c2ssnc2Cl)cc(OC)c1 do in these assays?
GSH bead fluor: 28; EP2 modulator: -5.9; PGE2 EP2 inh: 94.8*; HMGR II inh: 3.2; Avidin bead fluor: 9

How did CC(C)c1ncc(CNC2(c3ccc(Cl)cc3)CCC2)cn1 do in these assays?
EP2 modulator: -48.4; PGE2 EP2 inh: 6.6

Results for COc1ccc(OC)c(CC(=O)NC2(c3ccc4c(c3)OCO4)CCCC2)c1 ?
EP2 modulator: -6.5; PGE2 EP2 inh: 7.0

How did CSc1nc(-c2ccccc2)cn1-c1ccc(NC(C)=O)cc1 do in these assays?
GSH bead fluor: 12; EP2 modulator: -30.6; PGE2 EP2 inh: 12.1; HMGR II inh: 9.8*; Avidin bead fluor: 23

What do the screens show for `CCCN(CCC)C(=O)NC1CC(=O)N(c2ccc(OC)cc2)C1` (stereo unspecified)?
GSH bead fluor: 12; EP2 modulator: -7.8; PGE2 EP2 inh: 67.6*; HMGR II inh: -8.0; Avidin bead fluor: 13

What do the screens show for `CCC(C)(C)n1nnnc1C(c1cc2c(C)ccc(C)c2[nH]c1=O)N1CCN(C2CCCCC2)CC1` (stereo unspecified)?
EP2 modulator: -1.2; PGE2 EP2 inh: 12.1

How did O=C(N=C1SCC(=O)N1c1ccccc1Cl)c1ccco1 do in these assays?
GSH bead fluor: 19; EP2 modulator: 48.3; PGE2 EP2 inh: 5.0; HMGR II inh: 1.5; Avidin bead fluor: 47

Compound activity from PubChem.
